Some test systems named below: NCI-H23 lung; NCI-H226 lung; NCI-H322M lung; HOP-62 NSCLC; NCI-H460 lung; HOP-92 NSCLC; NCI-H522 lung; A549/ATCC NSCLC; 786-0 renal; COLO 205 colon; DU-145 prostate; K-562 leukemia; MALME-3M melanoma; MDA-MB-231 breast; RXF 393 renal; SF-268 CNS; SF-295 CNS; SF-539 CNS; UACC-257 melanoma; M14 melanoma.
What all share (experiment): NCI-60 one-dose screen, 48 h (100 = growth as untreated, 0 = no growth, -100 = all killed)
Settings in all cases: 10 µM unless noted

Compounds without any hit were thinned out: in the full panel of roughly 83,000, 20% have a hit.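 Treatment: one concentration, 48 hours, 96-well format. Scoring: percent growth, with anything below 10 considered active.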 Unmarked numbers belong to inactive results. The source made the active and inactive calls.

Consider `CCCCCCN1CSC(=S)N(CCCCCC)C1`, for which the growth in the assay with NCI-H23 lung was 83.6%; in the assay with NCI-H226 lung, 92.3%; with NCI-H322M lung, 115%; in the assay with HOP-62 NSCLC, 104%; in the assay on NCI-H460 lung, 100%; in the assay with HOP-92 NSCLC, 81.5%. Also, the growth with NCI-H522 lung was 101%; in the assay on A549/ATCC NSCLC it was 101%; with 786-0 renal, 99.4%; in the assay with COLO 205 colon, 106%; in the assay on DU-145 prostate, 113%; in the assay with K-562 leukemia it was 110%. Moreover, the growth with MALME-3M melanoma is 95.2%; with MDA-MB-231 breast, 97.4%; in the assay on RXF 393 renal, 106%; with SF-268 CNS it was 104%; with SF-295 CNS, 98.2%; in the assay with SF-539 CNS, 102%. Further, the growth with UACC-257 melanoma is 104%; in the assay on M14 melanoma, 96.5%.

For `CCCCC(CC)OC(=O)C(Br)CC` (stereo not given), the growth in the assay with NCI-H23 lung was 92.7%; in the assay with NCI-H226 lung it was 108%; with NCI-H322M lung, 101%; in the assay on HOP-62 NSCLC, 111%; in the assay with NCI-H460 lung, 109%; with HOP-92 NSCLC, 95.8%. For the same molecule, the growth was 103% in the assay with NCI-H522 lung; 103% with A549/ATCC NSCLC; 98.4% with 786-0 renal; 111% with COLO 205 colon; 107% in the assay on DU-145 prostate; 83.8% in the assay on K-562 leukemia. Besides, the growth in the assay on MALME-3M melanoma is 99.9%; with MDA-MB-231 breast it was 112%; with RXF 393 renal, 114%; in the assay on SF-268 CNS, 98.1%; in the assay with SF-295 CNS it was 97.5%; in the assay on SF-539 CNS, 98.7%. Also, the growth is 104% in the assay with UACC-257 melanoma and 101% in the assay on M14 melanoma.

Turning to `CCOC(=O)NNC(=S)Nc1ccccc1`, the growth in the assay with NCI-H23 lung is 99.5%; with NCI-H226 lung it was 103%; in the assay with NCI-H322M lung, 102%; in the assay with HOP-62 NSCLC it was 102%; in the assay with NCI-H460 lung, 108%; in the assay on HOP-92 NSCLC it was 93.5%. Moreover, the growth was 100% with NCI-H522 lung; 96.3% in the assay on A549/ATCC NSCLC; 103% in the assay with 786-0 renal; 131% with COLO 205 colon; 118% in the assay with DU-145 prostate; 113% in the assay with K-562 leukemia. The growth in the assay on MALME-3M melanoma is 110%; in the assay with MDA-MB-231 breast, 115%; in the assay with RXF 393 renal, 113%; in the assay with SF-268 CNS it was 103%; in the assay on SF-295 CNS, 102%; in the assay with SF-539 CNS, 98.9%. Moreover, the growth in the assay on UACC-257 melanoma was 102%; in the assay on M14 melanoma, 108%.

For the molecule `Nc1nc(Nc2cc(Cl)cc(Cl)c2)nn1S(=O)(=O)c1ccc2ccccc2c1`, the growth with NCI-H23 lung was 66.5%; with NCI-H226 lung, 66.7%; with NCI-H322M lung, 76.4%; in the assay with HOP-62 NSCLC it was 66%; in the assay on NCI-H460 lung, 27.8%; with HOP-92 NSCLC, -10.4% (active). Besides, the growth with NCI-H522 lung was 69%; with A549/ATCC NSCLC it was 42.7%; with 786-0 renal, 25.5%; in the assay with COLO 205 colon, 66.5%; in the assay on DU-145 prostate, 47.7%; in the assay on K-562 leukemia it was 41.5%. Moreover, the growth was 63% in the assay on MALME-3M melanoma; 35.3% in the assay on MDA-MB-231 breast; 30.6% in the assay on RXF 393 renal; 52.4% with SF-268 CNS; 93.6% with SF-295 CNS; 83.5% with SF-539 CNS. In addition, the figures for the growth with UACC-257 melanoma and with M14 melanoma were 83.3% and 78.4%, respectively.

Consider `COc1cc(C(=O)/C=C/c2c(C)n([O-])c3ccc(C(F)(F)F)cc3[n+]2=O)cc(OC)c1OC`, for which the growth with NCI-H23 lung was 98.2%; in the assay with NCI-H226 lung, 81.6%; in the assay with NCI-H322M lung it was 118%; in the assay with HOP-62 NSCLC, 118%; in the assay on NCI-H460 lung it was 116%; in the assay on HOP-92 NSCLC, 87.3%. Moreover, the growth in the assay with NCI-H522 lung was -82.1% (active); in the assay on A549/ATCC NSCLC, 94.1%; in the assay on 786-0 renal, 101%; in the assay with COLO 205 colon it was 46.2%; in the assay on DU-145 prostate, 91.3%; with K-562 leukemia, 52.9%. For the same molecule, the growth is 106% in the assay on MALME-3M melanoma; 99.6% in the assay with MDA-MB-231 breast; -35.4% (active) in the assay with RXF 393 renal; 96.1% in the assay with SF-268 CNS; 105% in the assay on SF-295 CNS; 96.5% with SF-539 CNS. The growth is 74.2% in the assay on UACC-257 melanoma and 88.9% in the assay with M14 melanoma.

As to `CC(C)(C)n1cc(-c2ccnc(NCCNS(=O)(=O)c3ccc(Cl)cc3)c2)c(-c2cccc(O)c2)n1`, the growth with NCI-H23 lung was 64.7%; with NCI-H226 lung, 67.5%; in the assay on NCI-H322M lung it was 85.3%; in the assay on HOP-62 NSCLC, 84.9%; with NCI-H460 lung, 28.2%; in the assay with HOP-92 NSCLC, 72%. The growth with NCI-H522 lung was 68%; in the assay on A549/ATCC NSCLC, 51.8%; in the assay with 786-0 renal, 54.6%; with COLO 205 colon it was -7.89% (active); with DU-145 prostate, 80.6%; in the assay on K-562 leukemia it was 6.91% (active). Besides, the growth in the assay with MALME-3M melanoma is 64.4%; in the assay on MDA-MB-231 breast it was 56.6%; in the assay on RXF 393 renal, 64.3%; in the assay with SF-268 CNS, 54.7%; with SF-295 CNS, 54.4%; with SF-539 CNS, 68.1%. For the same molecule, the figures for the growth in the assay on UACC-257 melanoma and with M14 melanoma were 64.8% and 62.8%, respectively.

For the molecule `Cc1ccc(S(=O)(=O)NCCNc2nccc(-c3c(-c4cccc(N)c4)nc4sccn34)n2)cc1`, the growth with NCI-H23 lung is 91.7%; with NCI-H226 lung, 79.6%; in the assay on NCI-H322M lung, 108%; in the assay with HOP-62 NSCLC, 105%; in the assay with NCI-H460 lung, 94.7%; in the assay on HOP-92 NSCLC, 94%. Moreover, the growth in the assay with NCI-H522 lung is 83.5%; in the assay with A549/ATCC NSCLC, 87.4%; with 786-0 renal, 96.3%; in the assay on COLO 205 colon, 105%; in the assay on DU-145 prostate, 96.9%; in the assay with K-562 leukemia, 67.1%. Further, the growth is 106% in the assay on MALME-3M melanoma; 85.9% in the assay with MDA-MB-231 breast; 102% with RXF 393 renal; 86.7% in the assay with SF-268 CNS; 95.6% with SF-295 CNS; 101% in the assay on SF-539 CNS. Besides, the growth in the assay with UACC-257 melanoma was 91.1%; in the assay on M14 melanoma, 107%.

For `CN1CCN(Cc2ccc(NC(=O)c3nc4ccc5[nH]ncc5c4c4c3CCC4)cc2C(F)(F)F)CC1`, the growth in the assay with NCI-H23 lung is 19.2%; in the assay with NCI-H226 lung, 73.9%; with NCI-H322M lung it was -50.9% (active); in the assay with HOP-62 NSCLC, -78.7% (active); in the assay with NCI-H460 lung, -84.2% (active); in the assay with HOP-92 NSCLC, 65.5%. Moreover, the growth in the assay with NCI-H522 lung was -71.1% (active); in the assay on A549/ATCC NSCLC, -71.6% (active); in the assay on 786-0 renal, -96.5% (active); with COLO 205 colon, -43% (active); in the assay on DU-145 prostate, -90.1% (active); with K-562 leukemia it was -46.6% (active). The growth is -55% (active) in the assay on MALME-3M melanoma; -84.3% (active) in the assay with MDA-MB-231 breast; 67.9% in the assay on RXF 393 renal; 98.2% in the assay with SF-268 CNS; 99.8% with SF-295 CNS; -96% (active) in the assay with SF-539 CNS. Further, the growth in the assay on UACC-257 melanoma was -64.5% (active); in the assay on M14 melanoma it was -84.5% (active).
